# Results filed as inconclusive are left out. Activity calls are given as the source filed them. Calls come from the whole dose curve; as a rule, active = well fitted curve in the direction sought with a large enough effect; inconclusive = small, poorly fitted or top-dose-only effect, or another doubt; inactive = no such curve, though single readings can be large; an effect the other way counts as inactive or inconclusive.
# What was measured:
# [1] = Quantitative High-Throughput drug screen in 47 multiple myeloma cell lines against the NCATS MIPE library collection: JIM3_ECACC cell viability assay (AID 1918963; note: nearly all actives have a fitted effect of over 35% in size)
# Procedure, shortened: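 Viability readout: CellTiter-Glo luminescence following 5 min room-temperature incubation with reagent. Prior exposure: 48 h, 37C, humidified 5% CO2, 500 cells per well.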
# [2] = Quantitative High-Throughput drug screen in 47 multiple myeloma cell lines against the NCATS MIPE library collection: INA6_PLB cell viability assay (AID 1918965; note: nearly all actives have a fitted effect of over 55% in size)
# Procedure, shortened: (§1)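 Approved and investigational drugs from MIPE 4.0 were added by pin tool to 500 cells per well. After 48 hours at 37C, ATP-based CellTiter-Glo luminescence indicated remaining viability.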
# [3] = Quantitative High-Throughput drug screen in 47 multiple myeloma cell lines against the NCATS MIPE library collection: JJN3_DSMZ cell viability assay (AID 1918966; note: nearly all actives have a fitted effect of over 50% in size)
# Procedure, shortened: (§2)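 CellTiter-Glo luminescence (ATP) after 48 h compound exposure, 37C/5% CO2; 500 cells/well; MIPE 4.0 approved/investigational drugs pinned in; DMSO = 100%, media only = 0% viability.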
# [4] = Quantitative High-Throughput drug screen in 47 multiple myeloma cell lines against the NCATS MIPE library collection: H1112_PLB cell viability assay (AID 1918967; note: nearly all actives have a fitted effect of over 30% in size)
# Procedure, shortened: as §2
# [5] = Quantitative High-Throughput drug screen in 47 multiple myeloma cell lines against the NCATS MIPE library collection: Karpas25_ECACC cell viability assay (AID 1918968; note: nearly all actives have a fitted effect of over 35% in size)
# Procedure, shortened: as §2
# [6] = Quantitative High-Throughput drug screen in 47 multiple myeloma cell lines against the NCATS MIPE library collection: KMS27_JCRB cell viability assay (AID 1918970); note: nearly all actives have a fitted effect of over 30% in size
# Procedure, shortened: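 Luminescent ATP read-out (CellTiter-Glo, 5 min at room temperature) after 48 h compound exposure of 500 KMS27_JCRB cells per well; DMSO wells define full viability and media-only wells zero.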
# [7] = Quantitative High-Throughput drug screen in 47 multiple myeloma cell lines against the NCATS MIPE library collection: KMS12BM_JCRB cell viability assay (AID 1918971); note: nearly all actives have a fitted effect of over 35% in size
# Procedure, shortened: (§3)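 Myeloma cell lines, 500 cells per well, exposed to MIPE 4.0 library compounds for 48 h at 37C, 5% CO2. Viability from ATP by CellTiter-Glo luminescence; normalised to DMSO (100%) and media-only (0%) wells.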
# [8] = Quantitative High-Throughput drug screen in 47 multiple myeloma cell lines against the NCATS MIPE library collection: KMS20_JCRB cell viability assay (AID 1918973); note: nearly all actives have a fitted effect of over 45% in size
# Procedure, shortened: as §2
# [9] = Quantitative High-Throughput drug screen in 47 multiple myeloma cell lines against the NCATS MIPE library collection: MOLP8_DSMZ cell viability assay (AID 1918977); note: nearly all actives have a fitted effect of over 45% in size
# Procedure, shortened: (§4)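 MIPE 4.0 approved/investigational drugs; 500 cells/well; 48 h 37 °C humidified 5% CO2; CTG luminescence readout; DMSO = 100%, media = 0% viability.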
# [10] = Quantitative High-Throughput drug screen in 47 multiple myeloma cell lines against the NCATS MIPE library collection: NCIH929_DSMZ cell viability assay (AID 1918978); note: nearly all actives have a fitted effect of over 35% in size
# Procedure, shortened: as §4
# [11] = Quantitative High-Throughput drug screen in 47 multiple myeloma cell lines against the NCATS MIPE library collection: MM1S_ATCC cell viability assay (AID 1918980); note: nearly all actives have a fitted effect of over 45% in size
# Procedure, shortened: as §4
# [12] = Quantitative High-Throughput drug screen in 47 multiple myeloma cell lines against the NCATS MIPE library collection: MM1R_ATCC cell viability assay (AID 1918981); note: nearly all actives have a fitted effect of over 35% in size
# Procedure, shortened: as §4
# [13] = Quantitative High-Throughput drug screen in 47 multiple myeloma cell lines against the NCATS MIPE library collection: KMS28PE_JCRB cell viability assay (AID 1918983); note: nearly all actives have a fitted effect of over 35% in size
# Procedure, shortened: as §4
# [14] = Quantitative High-Throughput drug screen in 47 multiple myeloma cell lines against the NCATS MIPE library collection: KMS12PE_JCRB cell viability assay (AID 1918972); note: nearly all actives have a fitted effect of over 30% in size
# Procedure, shortened: as §1
# [15] = Quantitative High-Throughput drug screen in 47 multiple myeloma cell lines against the NCATS MIPE library collection: KMS26_JCRB cell viability assay (AID 1918975); note: nearly all actives have a fitted effect of over 45% in size
# Procedure, shortened: as §3
# [16] = Quantitative High-Throughput drug screen in 47 multiple myeloma cell lines against the NCATS MIPE library collection: MMM1_PLB cell viability assay (AID 1918976); note: nearly all actives have a fitted effect of over 35% in size
# Procedure, shortened: as §4
# [17] = Quantitative High-Throughput drug screen in 47 multiple myeloma cell lines against the NCATS MIPE library collection: LP1_DSMZ cell viability assay (AID 1918982); note: nearly all actives have a fitted effect of over 35% in size
# Procedure, shortened: as §4
# [18] = Quantitative High-Throughput drug screen in 47 multiple myeloma cell lines against the NCATS MIPE library collection: KMS21BM_JCRB cell viability assay (AID 1918974); details: ATP luminescence, 48 h; viability: at 45.8 µM (top of the series) unless noted
# Procedure, shortened: as §2
# [19] = Quantitative High-Throughput drug screen in 47 multiple myeloma cell lines against the NCATS MIPE library collection: OCIMY1_PLB cell viability assay (AID 1918979); note: nearly all actives have a fitted effect of over 35% in size
# Procedure, shortened: as §4
# Potency is the fitted concentration of half-maximal effect.
SMILES,Potency [1],Potency [2],Potency [3],Potency [4],Potency [5],Potency [6],Potency [7],Potency [8],Potency [9],Potency [10],Potency [11],Potency [12],Potency [13],Potency [14],Potency [15],Potency [16],Potency [17],Potency [18],Potency [19]
NC(=O)c1c(OCc2c(F)cc(Br)cc2F)nsc1NC(=O)NCCCCN1CCCC1,26.4 µM (active),18.7 µM (active),20.9 µM (active),16.6 µM (active),8.33 µM (active),inactive,18.7 µM (active),7.43 µM (active),26.4 µM (active),9.35 µM (active),2.96 µM (active),20.9 µM (active),18.7 µM (active),–,–,–,–,–,–
Nc1nccc(Oc2ccc(NC(=O)c3c[nH]cc(-c4ccc(F)cc4)c3=O)cc2F)c1Cl,26.4 µM (active),18.7 µM (active),20.9 µM (active),20.9 µM (active),16.6 µM (active),–,16.6 µM (active),–,20.9 µM (active),20.9 µM (active),1.18 µM (active),2.35 µM (active),37.2 µM (active),inactive,33.2 µM (active),23.5 µM (active),18.7 µM (active),–,–
C=CCn1c(=O)c2cnc(Nc3ccc(N4CCN(C)CC4)cc3)nc2n1-c1cccc(C(C)(C)O)n1,0.59 µM (active),0.526 µM (active),0.743 µM (active),0.469 µM (active),0.332 µM (active),–,0.526 µM (active),8.33 µM (active),–,7.43 µM (active),–,0.166 µM (active),0.59 µM (active),0.118 µM (active),–,inactive,–,9.35 µM (active),–
CCOc1cc2ncc(C#N)c(Nc3ccc(F)c(Cl)c3)c2cc1NC(=O)C=CCN(C)C,18.7 µM (active),0.526 µM (active),9.35 µM (active),5.26 µM (active),0.662 µM (active),–,5.26 µM (active),4.69 µM (active),20.9 µM (active),5.9 µM (active),0.296 µM (active),4.18 µM (active),14.8 µM (active),–,20.9 µM (active),18.7 µM (active),10.5 µM (active),–,18.7 µM (active)
CC[C@@H]1C(=O)N(C)c2cnc(Nc3ccc(C(=O)NC4CCC(N5CCN(CC6CC6)CC5)CC4)cc3OC)nc2N1C(C)C (some centres undefined),0.0418 µM (active),0.187 µM (active),2.64 µM (active),–,5.26 µM (active),–,0.0743 µM (active),4.18 µM (active),3.72 µM (active),1.32 µM (active),1.32 µM (active),1.87 µM (active),0.209 µM (active),2.96 µM (active),–,7.43 µM (active),–,0.935 µM (active),0.264 µM (active)
COc1cc2c(Oc3ccc4[nH]c(C)cc4c3F)ncnc2cc1OCCCN1CCCC1,9.35 µM (active),9.35 µM (active),20.9 µM (active),8.33 µM (active),5.9 µM (active),–,29.6 µM (active),2.96 µM (active),–,7.43 µM (active),18.7 µM (active),26.4 µM (active),–,2.64 µM (active),–,23.5 µM (active),–,–,26.4 µM (active)
Cc1ccc(C(=O)Nc2ccc(CN3CCN(C)CC3)c(C(F)(F)F)c2)cc1C#Cc1cnc2cccnn12,1.87 µM (active),0.332 µM (active),2.64 µM (active),2.09 µM (active),0.935 µM (active),2.64 µM (active),2.96 µM (active),0.833 µM (active),0.833 µM (active),0.935 µM (active),4.69 µM (active),3.32 µM (active),5.9 µM (active),–,6.62 µM (active),7.43 µM (active),5.9 µM (active),0.662 µM (active),14.8 µM (active)
CC1(C)O[C@@H]2C[C@@H]3[C@H]4C[C@@H](F)C5=CC(=O)C=C[C@]5(C)[C@@]4(F)[C@@H](O)C[C@]3(C)[C@]2(C(=O)CO)O1,inactive,inactive,inactive,inactive,0.0074 µM (active),–,inactive,–,–,inactive,0.0118 µM (active),inactive,–,–,–,0.0105 µM (active),–,–,–
N#Cc1c(O)c2c(-c3ccc(-c4ccccc4O)cc3)csc2[nH]c1=O,inactive,inactive,–,inactive,inactive,inactive,5.26 µM (active),–,inactive,inactive,16.6 µM (active),inactive,13.2 µM (active),inactive,inactive,–,inactive,–,inactive
COc1ccc(CC2SC(=O)NC2=O)cc1C(=O)NCc1ccc(C(F)(F)F)cc1 (centres undefined),inactive,–,inactive,inactive,5.9 µM (active),inactive,inactive,–,inactive,inactive,–,inactive,–,–,–,–,inactive,–,–
Nc1nc(NCCNc2ncc(-n3ccnc3)c(-c3ccc(Cl)cc3Cl)n2)ccc1[N+](=O)[O-],5.26 µM (active),1.18 µM (active),6.62 µM (active),–,1.48 µM (active),–,–,9.35 µM (active),16.6 µM (active),1.18 µM (active),2.35 µM (active),16.6 µM (active),23.5 µM (active),–,16.6 µM (active),–,11.8 µM (active),–,–
CCCn1c(=O)c2[nH]c(-c3cnn(Cc4cccc(C(F)(F)F)c4)c3)nc2n(CC)c1=O,inactive,–,5.9 µM (active),inactive,inactive,–,–,–,5.9 µM (active),inactive,16.6 µM (active),–,inactive,–,–,13.2 µM (active),10.5 µM (active),–,inactive
COC(=O)Nc1nc2ccc(C(=O)c3ccc(F)cc3)cc2[nH]1,0.59 µM (active),0.418 µM (active),2.35 µM (active),–,–,–,0.833 µM (active),–,0.418 µM (active),0.743 µM (active),–,0.833 µM (active),1.66 µM (active),–,–,11.8 µM (active),0.935 µM (active),0.296 µM (active),0.662 µM (active)
CCCCc1nc2cc(C=CC(=O)NO)ccc2n1CCN(CC)CC,2.64 µM (active),–,0.743 µM (active),1.87 µM (active),0.372 µM (active),–,0.059 µM (active),0.209 µM (active),0.132 µM (active),0.935 µM (active),0.526 µM (active),0.235 µM (active),0.526 µM (active),–,–,0.418 µM (active),0.0743 µM (active),–,–
Nc1cccc(-c2cc3c(Oc4cccc(O)c4)ncnc3[nH]2)c1,16.6 µM (active),8.33 µM (active),–,–,18.7 µM (active),–,20.9 µM (active),18.7 µM (active),–,23.5 µM (active),3.32 µM (active),–,–,inactive,–,–,–,–,inactive
O=C(O)CCCc1c[nH]c2ccccc12,inactive,inactive,–,inactive,inactive,inactive,–,–,inactive,inactive,–,inactive,inactive,inactive,inactive,–,inactive,–,inactive
Nc1ccc(C(=O)c2cc3c(ccc4ccccc43)[nH]2)cc1,2.64 µM (active),2.64 µM (active),7.43 µM (active),–,3.72 µM (active),–,2.64 µM (active),–,–,18.7 µM (active),–,–,9.35 µM (active),–,16.6 µM (active),6.62 µM (active),5.26 µM (active),–,–
Cc1cn(-c2cc(NC(=O)c3ccc(C)c(Nc4nccc(-c5cccnc5)n4)c3)cc(C(F)(F)F)c2)cn1,inactive,–,18.7 µM (active),inactive,inactive,–,20.9 µM (active),–,20.9 µM (active),inactive,inactive,18.7 µM (active),20.9 µM (active),inactive,–,11.8 µM (active),23.5 µM (active),–,26.4 µM (active)
O=C(O)Cn1nnc(-c2cc(N3CCC(Oc4cc(F)ccc4Br)CC3)no2)n1,16.6 µM (active),inactive,–,inactive,–,–,inactive,–,inactive,inactive,8.33 µM (active),inactive,inactive,inactive,inactive,–,inactive,–,–
Cc1c(Cn2c(C)nc3c(C(=O)O)cc(N4CCOCC4)cc32)cccc1C(F)(F)F,9.35 µM (active),16.6 µM (active),–,–,–,–,–,0.0935 µM (active),inactive,–,0.0662 µM (active),–,inactive,inactive,–,–,inactive,–,inactive
CC[C@@H]1C(=O)N(C)c2cnc(Nc3ccc(C(=O)NC4CCN(C)CC4)cc3OC)nc2N1C1CCCC1,0.0235 µM (active),0.0833 µM (active),7.43 µM (active),–,4.69 µM (active),–,0.0235 µM (active),6.62 µM (active),4.69 µM (active),2.35 µM (active),4.18 µM (active),1.18 µM (active),0.0743 µM (active),1.66 µM (active),–,13.2 µM (active),0.166 µM (active),–,0.469 µM (active)
CCn1nnc2c(N3CCOCC3)nc(-c3ccc(NC(=O)Nc4ccc(C(=O)N5CCN(C)CC5)cc4)cc3)nc21,0.0235 µM (active),0.0053 µM (active),0.0187 µM (active),–,0.0083 µM (active),–,0.0059 µM (active),0.0235 µM (active),0.0037 µM (active),0.0066 µM (active),0.0332 µM (active),0.0469 µM (active),0.0059 µM (active),0.0469 µM (active),0.0418 µM (active),0.0332 µM (active),0.0469 µM (active),–,5.26 µM (active)

# — PubChem BioAssay (NCATS)
